HP1b chromo inh: HTS for Inhibitors of HP1-beta Chromodomain Interactions with Methylated Histone Tails; Chromobox protein homolog 1 (Homo sapiens), P83916; hit rate 0.56% among 390,000; Potency, µM (doses to about 114 µM), for the others: at the highest dose activity change, negative = inhibition, usual class: inhibitors; AlphaScreen HP1-beta / biotin-H3K9me3 peptide binding; AID 540317, 2011; note: nearly all actives have a fitted effect of over 70% in size
Target sequence (P83916 whole entry, looked up): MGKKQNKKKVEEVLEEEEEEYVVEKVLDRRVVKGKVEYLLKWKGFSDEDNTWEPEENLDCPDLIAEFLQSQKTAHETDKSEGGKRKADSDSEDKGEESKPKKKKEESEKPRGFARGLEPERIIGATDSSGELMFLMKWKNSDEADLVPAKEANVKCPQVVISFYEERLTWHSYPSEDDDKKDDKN
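Compound inhibition of the preformed complex between 50 nM HP1-beta and 50 nM biotinylated H3K9me3 peptide was read by AlphaScreen. Buffer was PBS pH 7.4 with 0.01% Tween-20. Incubations ran 30 min at room temperature, with 10 ug/mL donor/acceptor beads.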
G9a block: qHTS Assay for Inhibitors of Histone Lysine Methyltransferase G9a. Histone-lysine N-methyltransferase EHMT2 (Homo sapiens), Q96KQ7. G9a H3K9 monomethylation, AlphaScreen, 2 h. Potency, µM (highest dose often 102 µM), for the others: at the highest dose activity, negative = inhibition, most hits filed as inhibitors. hit rate 8.8% among 350,000. AID 504332, 2011; note: % is set by controls: 0 for no effect and ±100 for the full control effect; nearly all actives have a fitted effect of over 75% in size
Target sequence (Q96KQ7 913-1193 limits assumed): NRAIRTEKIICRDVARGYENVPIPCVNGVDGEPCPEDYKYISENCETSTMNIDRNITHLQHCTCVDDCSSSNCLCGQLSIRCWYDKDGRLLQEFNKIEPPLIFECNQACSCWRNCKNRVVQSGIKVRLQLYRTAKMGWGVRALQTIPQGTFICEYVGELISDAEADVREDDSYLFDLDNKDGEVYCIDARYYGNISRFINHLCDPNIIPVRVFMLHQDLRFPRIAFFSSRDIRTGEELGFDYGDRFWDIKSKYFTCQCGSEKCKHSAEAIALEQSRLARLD
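Readings reflect AlphaScreen signal from monomethyl-H3K9 antibody detection. HMT at 20 nM; substrate b-H3K9 500 nM; cofactor SAM 20 uM; 2 h RT reaction; compounds tested as titrations in qHTS with 15 min preincubation.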
GLS inhibitor: qHTS for Inhibitors of Glutaminase (GLS); GLS enzymatic activity, qHTS titration; Potency, µM (highest dose often 45.5 µM), for the others: top-dose activity change, negative = inhibition, most hits filed as inhibitors; hit rate 0.21% among 410,000; note: % is set by controls: 0 for no effect and ±100 for the full control effect
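hKGA; 45 mM KH2PO4 pH 8.2 + 0.02% Tween-20; cpd via pin tool; 1 mM Gln soln; GluOx/HRP/Amplex Red; RT 30 min; fluor. t0 & final.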
JMJD2A Tudor: qHTS Assay for Inhibitors of JMJD2A-Tudor Domain | hit rate 4.4% among 390,000 | Lysine-specific demethylase 4A (Homo sapiens), O75164 | AlphaScreen JMJD2A-Tudor / H3K4me3 peptide binding | Potency, µM (doses to about 114 µM), for inactives: at the top dose activity change, negative = inhibition, usual class: inhibitors | AID 504339, 2011; note: % is set by controls: 0 for no effect and ±100 for the full control effect; nearly all actives have a fitted effect of over 50% in size
BAZ2B inh: qHTS Assay for Inhibitors of BAZ2B; Potency, µM (series often up to 114 µM), inactives show at the top dose activity change, negative = inhibition, actives largely listed as inhibitors; hit rate 4.4% among 360,000; AID 504333, 2011; AlphaScreen BAZ2B-H3K14Ac peptide displacement; Bromodomain adjacent to zinc finger domain protein 2B (Homo sapiens), Q9UIF8; note: % is set by controls: 0 for no effect and ±100 for the full control effect; nearly all actives have a fitted effect of over 60% in size
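Multi-concentration screen (max 110 uM) measuring displacement of acetylated histone H3 peptide from BAZ2B by AlphaScreen, using 50 nM protein, 50 nM peptide and 10 ug/mL streptavidin donor plus Ni-chelate acceptor beads.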
* marks the source's active call; other numbers are inactive results; ? = inconclusive; / = not tested or not shown; [ ] = remark or other dose. Hits are enriched below; roughly 10% of the tested compounds scored in any of these assays. Calls come from the whole dose curve; as a rule, active = well fitted curve in the direction sought with a large enough effect; inconclusive = small, poorly fitted or top-dose-only effect, or another doubt; inactive = no such curve, though single readings can be large; an effect the other way counts as inactive or inconclusive. Potency is the fitted concentration of half-maximal effect.

SMILES | HP1b chromo inh | G9a block | GLS inhibitor | JMJD2A Tudor | BAZ2B inh
O=C(COC(=O)C12CC3CC(CC(Br)(C3)C1)C2)NCc1ccco1 | 13% | / | / | -5% | /
CC(C)CC(=O)NC(c1cccs1)c1ccc2cccnc2c1O (centres undefined) | 27% | 10% | -5% | 50µM* | 0%
Cc1cccc(C)c1NC(=O)CN(C)S(=O)(=O)c1ccc2[nH]c3c(c2c1)CCCC3 | -8% | 14µM* | 6% | ? | 40µM*
Cn1c2ccccc2c2c(C(=O)N3CCN(c4cccc(C(F)(F)F)c4)CC3)cn(C3CCCCC3)c(=O)c21 | 11% | -29%[59 µM] | -1% | -17% | -23%
Fc1ccc(Br)cc1C1C=C(c2ccc(Br)cc2)Nc2ncnn21 (centres undefined) | 28% | 23%[12.7 µM] | -17% | -28% | -7%
O=C(c1ccco1)N1CCN(c2ccc(F)cc2)CC1 | -6% | 10%[59 µM] | 2% | -16% | -20%
Cn1cc(CN(CCCN2CCOCC2)C(=S)Nc2cccc(Cl)c2)c2ccccc21 | -24% | 79µM* | 18% | ? | ?
Cc1ccc(-n2cc[nH]c2=S)c(C)c1 | -12% | 8.9µM* | -19% | -7% | -11%
COc1cc2c(cc1OC)CN(CC(=O)NC(=O)NCc1ccccc1)CC2 | 34% | 56µM* | -13% | -17% | -15%
O=C(CCN1CCOCC1)N/N=C/c1cc([N+](=O)[O-])ccc1OC(F)F | 9% | -30% | -3% | -10% | -13%
Cc1csc(-c2ccc3cc(Cl)cc(Cl)c3n2)n1 | / | / | -1% | / | /
COCCc1nn2c(=O)cc(COC(=O)C(c3ccccc3)c3ccccc3)nc2s1 | 57% | 26%[59 µM] | -1% | -5% | -3%
COc1ccc(/C=C2\SC(=O)N(CCC(=O)Nc3ccccc3)C2=O)cc1OC | 20% | ? | 2% | -10% | 4%
CN1CCN(C(=O)CCCN2C(=O)/C(=C/c3ccc(Cl)cc3)SC2=S)CC1 | -10% | 13%[12.7 µM] | 3% | ? | ?
CC1=NN(c2ccc(C(=O)O)cc2)C(=O)/C1=C\c1ccc(OC(=O)c2cccs2)cc1 | -8% | 32µM* | ? | -6%[11.4 µM] | ?
O=C(NCCc1ccccc1)C1CCCN(c2cnccn2)C1 (centres undefined) | ? | / | 2% | 28µM* | -7%
Cc1ccc(C(=O)O)cc1N1C(=O)c2cccc3c([N+](=O)[O-])ccc(c23)C1=O | -16% | 25µM* | ? | 56µM* | 50µM*
CN1CCN(C(=O)CCc2nc3ccccc3n2-c2ccccc2)CC1 | 12% | 7%[59 µM] | 3% | -7% | 10%
O=C1CNC(=O)/C1=C\N1CCN(C(c2ccccc2)c2ccccc2)CC1 | 78% | 45µM* | -5% | -18% | -31%
Cc1cccc(NC(=O)c2sc3nc4c(cc3c2N)CN(Cc2ccccc2)CC4)c1 | 26% | -2%[59 µM] | -9% | 5% | -9%
c1coc(-c2nc(-c3ccco3)c(-c3ccco3)nc2-c2ccco2)c1 | ? | 11µM* | 13µM* | 7.9µM* | 28µM*
FC(F)(F)c1cc(-c2cccc(Br)c2)nc2ncnn12 | 61% | 26%[59 µM] | 1% | -17% | 20%
O=C(CNCc1ccccn1)N1CCc2ccccc2C1 | 9% | -107%[59 µM] | 6% | ? | 4µM*
Cc1cccc(NS(=O)(=O)c2ccc3[nH]c4c(c3c2)CCCCCC4)c1 | 8%[57 µM] | 16µM* | -6% | ? | -29%
O=c1c2cccnc2[nH]c(=S)n1CCCN1CCN(c2ccccc2F)CC1 | 32% | 25%[2.33 µM] | 2% | -16% | 5%
SMILES | HP1b chromo inh | G9a block | GLS inhibitor | JMJD2A Tudor | BAZ2B inh
COc1ccc(CNC(=O)CCc2ccc(S(=O)(=O)N3CCCCCC3)cc2)cc1OC | 21% | -11% | 4% | -18% | -3%
Cc1cc(C(=O)NCC(=O)O)c(C)o1 | 9% | -11% | -16% | -17% | 50µM*
O=C(O)C1Cc2ccccc2CN1S(=O)(=O)c1ccc2ccccc2c1 (centres undefined) | 8% | 7.9µM* | 15% | 50µM* | 50µM*
Cc1cccn2c(Nc3ccccc3)c(-c3ccccn3)nc12 | 9% | 40µM* | 14% | 13µM* | 18µM*
COc1ccc(NC(=O)CCc2nc3c(C)nn(-c4ccc(C)cc4)c3n(C)c2=O)c(OC)c1 | 22% | -8%[12.7 µM] | -4% | -4% | -12%
Nn1c(-c2ccccc2Cl)nnc1-c1ccccc1Cl | 22% | 3.5µM* | 3% | -28% | -12%
Cc1c(-c2cc(Br)ccc2O)nc2cc3c(cc2c1C)OCO3 | 25% | 45µM* | 2% | -33% | -20%
Nc1nc2ccccc2n1CCOc1ccc(Br)cc1 | 31% | / | 7% | -11% | ?
COc1cccc(C2NC(=O)NC(C)=C2C(=O)OCC2CCCCC2)c1 (centres undefined) | 30% | 23% | -1% | -10% | -6%
COc1ccc(OC)c2[nH]c(C(=O)O)cc12 | -6% | ? | 19% | 89µM* | -1%
CCOc1ccc(C(=O)NCCn2cc(SCC(=O)Nc3ccccc3)c3ccccc32)cc1 | 11% | -34%[59 µM] | 12% | -19% | -25%
Cc1ccc(C(=O)N2c3ccc(F)cc3CCC2C)o1 (centres undefined) | 34% | -8%[59 µM] | 14% | -12% | 2%
OC[C@@H]1CN(CCc2ccccc2)C[C@H](n2cnc3c(NCc4ccc(F)cc4)ncnc32)O1 | / | / | 21% | / | /
Cc1cc(C)c(S(=O)(=O)N(C)CC(=O)N2CCCC2)c(C)c1 | / | / | -1% | / | /
COc1ccc(-c2csc(Nc3cc(C)ccn3)n2)cc1OC | -36% | 40µM* | -22% | ? | ?
CCN(CC)CCN(CC(=O)N(C1CCCCC1)C1CCCCC1)C(=O)c1ccco1 | ? | 45µM* | -9% | 1.6µM* | 50µM*
CSCCC(NC(=O)c1ccc(Cl)cc1Cl)C(=O)NNC(=O)c1ccncc1 (centres undefined) | 38% | 8%[12.7 µM] | 6% | -19% | 5%
CN(C)C(=S)Nc1ccc([N+](=O)[O-])cc1 | 49% | -16% | 9% | 4%[57.1 µM] | -21%

Screens deposited in PubChem by National Center for Advancing Translational Sciences (NCATS).
